Assay results reported in PubChem BioAssay (Tox21).
Values without a mark were called inactive. Records with an inconclusive call do not appear. Where a call stands in place of a potency, no number is given. Calls of active or inactive are those of the source. Unless noted, the call rests on the fitted dose curve; in most records, active means well fitted curve in the direction sought with a large enough effect in the repeat runs; inconclusive means weak or mixed curves; inactive means no such curve, though single readings can be large; an effect the other way counts as inactive or inconclusive.

What was measured:
[1] = qHTS assay to identify small molecule antagonists of the glucocorticoid receptor (GR) signaling pathway - cell viability counter screen (AID 720693); further: nearly all actives have a fitted effect of over 55% in size
[2] = qHTS assay for identifying genotoxic compounds that show differential cytotoxicity against isogenic chicken DT40 cell lines with known DNA damage response pathways - wild type cell line (AID 743012); further: nearly all actives have a fitted effect of over 60% in size
In short: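 Luminescent ATP viability signal (CellTiter-Glo, 30 min RT) recorded after wild type DT40 cells were incubated with compounds for 40 h at 37 C/5% CO2.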

[3] = qHTS assay for identifying genotoxic compounds that show differential cytotoxicity against isogenic chicken DT40 cell lines with known DNA damage response pathways - Rev3 mutant cell line (AID 743014); further: nearly all actives have a fitted effect of over 55% in size
[4] = qHTS assay for identifying genotoxic compounds that show differential cytotoxicity against isogenic chicken DT40 cell lines with known DNA damage response pathways - Rad54/Ku70 mutant cell line (AID 743015); further: nearly all actives have a fitted effect of over 60% in size
[5] = qHTS assay to identify small molecule antagonists of the androgen receptor (AR) signaling pathway - cell viability counter screen (AID 743033; further: nearly all actives have a fitted effect of over 45% in size)
[6] = qHTS assay to identify small molecule antagonists of the androgen receptor (AR) signaling pathway using the MDA cell line - cell viability counter screen (AID 743041; further: nearly all actives have a fitted effect of over 45% in size)
In short: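 In this qHTS counter assay, fluorescence intensity after CellTiter-Fluor addition indicated viability of MDA-kb2 AR-luc cells given compounds and R1881 for 16 h at 37C.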

[7] = qHTS assay to identify small molecule antagonists of the thyroid receptor (TR) signaling pathway - cell viability counter screen (AID 743064); further: nearly all actives have a fitted effect of over 50% in size
In short: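 Viability of T3-stimulated (1 nM final) GH3.TRE-Luc cells is measured by CellTiter-Fluor fluorescence after 23.5 h compound exposure at 37 °C plus 30 min reagent incubation.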

[8] = biological target: Androgen receptor (Homo sapiens) (UniProt P10275); experiment: qHTS assay to identify small molecule antagonists of the androgen receptor (AR) signaling pathway (AID 743035; active means well fitted inhibition curve with a large enough effect in the signal ratio in the repeat runs, not every such curve was filed as active; the % refers to the signal ratio)
Androgen receptor (Homo sapiens), sequence (P10275 whole entry, looked up): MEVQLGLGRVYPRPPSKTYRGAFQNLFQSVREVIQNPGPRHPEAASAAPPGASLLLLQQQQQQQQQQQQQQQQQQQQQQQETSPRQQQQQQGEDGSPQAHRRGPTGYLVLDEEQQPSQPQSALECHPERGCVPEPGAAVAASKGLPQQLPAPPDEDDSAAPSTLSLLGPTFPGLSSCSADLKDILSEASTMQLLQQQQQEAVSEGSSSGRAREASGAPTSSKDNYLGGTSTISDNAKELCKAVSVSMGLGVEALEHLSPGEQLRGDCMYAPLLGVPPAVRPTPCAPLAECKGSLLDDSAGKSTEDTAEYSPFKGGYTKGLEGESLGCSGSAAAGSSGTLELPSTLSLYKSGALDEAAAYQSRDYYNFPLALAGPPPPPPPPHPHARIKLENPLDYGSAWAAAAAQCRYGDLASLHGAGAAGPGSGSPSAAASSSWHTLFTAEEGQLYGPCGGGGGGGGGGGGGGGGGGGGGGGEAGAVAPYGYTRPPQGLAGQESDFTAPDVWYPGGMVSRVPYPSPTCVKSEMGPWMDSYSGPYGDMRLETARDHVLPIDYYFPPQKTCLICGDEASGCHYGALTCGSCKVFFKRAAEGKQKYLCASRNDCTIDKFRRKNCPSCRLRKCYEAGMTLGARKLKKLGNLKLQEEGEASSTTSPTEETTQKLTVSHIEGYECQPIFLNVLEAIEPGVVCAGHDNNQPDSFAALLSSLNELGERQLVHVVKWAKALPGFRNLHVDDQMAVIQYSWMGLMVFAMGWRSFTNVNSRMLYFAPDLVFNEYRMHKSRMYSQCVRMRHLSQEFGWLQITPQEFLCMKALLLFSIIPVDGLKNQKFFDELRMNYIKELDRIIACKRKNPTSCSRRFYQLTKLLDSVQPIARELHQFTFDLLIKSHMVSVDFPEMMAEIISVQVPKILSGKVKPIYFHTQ
In short: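 Quantitative HTS of the Tox21 10K library used HEK293 AR-UAS-bla cells stimulated with R1881 alongside compound for 16 h at 37C, followed by beta-lactamase FRET detection (LiveBLAzer B/G, 2 h, RT).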

[9] = biological target: Androgen receptor (Homo sapiens) (UniProt P10275); experiment: qHTS assay to identify small molecule agonists of the androgen receptor (AR) signaling pathway using the MDA cell line (AID 743040; further: nearly all actives have a fitted effect of over 20% in size; further: potency means the concentration at half of the fitted maximal effect)
In short: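 Cell-based luciferase reporter: MDA-kb2, MMTV promoter (AR + GR response elements). 16 h compound exposure at 37C; ONE-Glo, 30 min RT, luminescence.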

[10] = biological target: Androgen receptor (Homo sapiens) (UniProt P10275); experiment: qHTS assay to identify small molecule agonists of the androgen receptor (AR) signaling pathway (AID 743036; active means well fitted activation curve with a large enough effect in the signal ratio in the repeat runs, with a control signal flat, not every such curve was filed as active; the % refers to the signal ratio)
In short: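 Screening used 2,000 AR-bla HEK293 cells per well, treated 16 h at 37C with test compounds in DMSO alongside positive and DMSO-only controls; beta-lactamase activity was then read by LiveBLAzer B/G FRET fluorescence after 2 h at room temperature.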

CO[Si](CCCNCCC[Si](OC)(OC)OC)(OC)OC
outcome [1]: inactive | Potency [2]: inactive | Potency [3]: inactive | Potency [4]: inactive | outcome [5]: inactive | Potency [6]: inactive | Potency [7]: inactive

CCCCC=O
outcome [1]: inactive | Potency [2]: inactive | Potency [3]: inactive | Potency [4]: inactive | outcome [5]: inactive | Potency [6]: inactive | Potency [7]: inactive

C=C(C)C(=O)OCCCCCCCCCCCCCCCCCC
outcome [1]: inactive | Potency [2]: inactive | Potency [3]: inactive | Potency [4]: inactive | outcome [5]: inactive | Potency [6]: inactive | Potency [7]: inactive

COCCOC(=O)CC#N
outcome [1]: inactive | Potency [2]: inactive | Potency [3]: inactive | Potency [4]: inactive | outcome [5]: inactive | Potency [6]: inactive | Potency [7]: inactive

CCN(CC)S(=O)(=O)c1ccc(C(=O)O)cc1
outcome [1]: inactive | Potency [2]: inactive | Potency [3]: inactive | Potency [4]: inactive | outcome [5]: inactive | Potency [6]: inactive | Potency [7]: inactive

OC/C=C/c1ccccc1
outcome [1]: inactive | Potency [2]: inactive | Potency [3]: inactive | Potency [4]: inactive | outcome [5]: inactive | Potency [6]: inactive | Potency [7]: inactive

CCCCCCCCCCCCCCCCCC(=O)OCCCCCCCCCCCCCC(C)C
outcome [1]: inactive | Potency [2]: inactive | Potency [3]: inactive | Potency [4]: inactive | outcome [5]: inactive | Potency [6]: inactive | Potency [7]: inactive

Cc1nccn1CC1CCc2c(c3ccccc3n2C)C1=O (configuration not stated)
outcome [1]: inactive | Potency [2]: inactive | Potency [3]: inactive | Potency [4]: inactive | outcome [5]: inactive | Potency [6]: inactive | Potency [7]: inactive

O=C(O)c1cccc(C(=O)O)n1
outcome [1]: inactive | Potency [2]: inactive | Potency [3]: inactive | Potency [4]: inactive | outcome [5]: inactive | Potency [7]: inactive

C[N+](C)(C)CC[N+]1(C)Cc2c(Cl)c(Cl)c(Cl)c(Cl)c2C1
outcome [1]: inactive | Potency [2]: inactive | Potency [3]: inactive | Potency [4]: inactive | outcome [5]: inactive | Potency [6]: inactive | Potency [7]: inactive

CCO[Si](C)(OCC)OCC
outcome [1]: inactive | Potency [2]: inactive | Potency [3]: inactive | Potency [4]: inactive | outcome [5]: inactive | Potency [6]: inactive | Potency [7]: inactive

COC(C(=O)O)c1ccccc1 (configuration not stated)
outcome [1]: inactive | Potency [2]: inactive | Potency [3]: inactive | Potency [4]: inactive | outcome [5]: inactive | Potency [6]: inactive | Potency [7]: inactive

O=S(=O)(c1cccc2cnccc12)N1CCCNCC1
outcome [1]: inactive | Potency [2]: inactive | Potency [3]: inactive | Potency [4]: inactive | outcome [5]: inactive | Potency [7]: inactive

CC(=O)N[C@@H](CCC(N)=O)C(=O)O
outcome [1]: inactive | Potency [2]: inactive | Potency [3]: inactive | Potency [4]: inactive | outcome [5]: inactive | Potency [6]: inactive | Potency [7]: inactive

CCCc1ccc(N)cc1
outcome [1]: inactive | Potency [2]: inactive | Potency [3]: inactive | Potency [4]: inactive | outcome [5]: inactive | Potency [6]: inactive | Potency [7]: inactive

CC(C)c1ccc2oc3nc(N)c(C(=O)O)cc3c(=O)c2c1
outcome [1]: inactive | Potency [2]: inactive | Potency [3]: inactive | outcome [5]: inactive | Potency [8]: inactive | Potency [9]: 11.9 µM (active) | Potency [6]: inactive | Potency [7]: inactive

CCCCCCC(CCCCCCCCCCC(=O)OCC(COC(C)=O)OC(C)=O)OC(C)=O (configuration not stated)
outcome [1]: inactive | Potency [2]: inactive | Potency [4]: inactive | outcome [5]: inactive | Potency [6]: inactive

C1=C\CC/C=C\CC/C=C\CC/1
outcome [1]: inactive | Potency [2]: inactive | Potency [3]: inactive | Potency [4]: inactive | Potency [6]: inactive | Potency [7]: inactive

CCCC=O
outcome [1]: inactive | Potency [2]: inactive | Potency [3]: inactive | Potency [4]: inactive | Potency [6]: inactive | Potency [7]: inactive

CCO[Si](CCCN=C=O)(OCC)OCC
outcome [1]: inactive | Potency [2]: inactive | Potency [3]: inactive | Potency [4]: inactive | Potency [6]: inactive | Potency [7]: inactive

OCc1ccccn1
outcome [1]: inactive | Potency [2]: inactive | Potency [3]: inactive | Potency [4]: inactive | Potency [7]: inactive

NC(=S)Nc1cccc2ccccc12
viability change, negative = cytotoxic [1]: -9.87% [at 7.04 µM] | activity change, negative = cytotoxicity [2]: 28.7% [at 8.52 µM] | activity, negative = cytotoxicity [3]: -8.62% [at 8.53 µM] | activity change, negative = cytotoxicity [5]: 0.303% [at 7.04 µM] | activity change, negative = cytotoxic [7]: -2.02% [at 8.44 µM]

CN(C)CCn1nnnc1SCC1=C(C(=O)O)N2C(=O)[C@@H](NC(=O)Cc3csc(N)n3)[C@H]2SC1
outcome [1]: inactive | Potency [2]: inactive | Potency [3]: inactive | Potency [4]: inactive | Potency [8]: inactive | outcome [10]: inactive | Potency [9]: inactive | Potency [6]: inactive

C[C@H](O)C(=O)Nc1c(I)c(C(=O)NC(CO)CO)c(I)c(C(=O)NC(CO)CO)c1I
outcome [1]: inactive | Potency [2]: inactive | Potency [3]: inactive | Potency [4]: inactive | Potency [7]: inactive

CC1=CC(=O)CCC1
outcome [1]: inactive | Potency [2]: inactive | Potency [3]: inactive | Potency [4]: inactive | Potency [6]: inactive | Potency [7]: inactive

NS(=O)(=O)c1cc(C2(O)NC(=O)c3ccccc32)ccc1Cl (configuration not stated)
outcome [1]: inactive | Potency [2]: inactive | Potency [3]: inactive | Potency [4]: inactive | outcome [5]: inactive | Potency [7]: inactive

CCN1CCN(c2cc3c(cc2F)c(=O)c(C(=O)O)cn3C2CC2)CC1
outcome [1]: inactive | Potency [2]: inactive | Potency [3]: inactive | outcome [5]: inactive | Potency [8]: inactive | outcome [10]: inactive | Potency [9]: inactive | Potency [6]: inactive | Potency [7]: inactive

CC(C)(C)OC(=O)N1C[C@@H](F)C[C@H]1C(=O)O
outcome [1]: inactive | Potency [2]: inactive | Potency [3]: inactive | outcome [5]: inactive | Potency [6]: inactive | Potency [7]: inactive

CC(C)CCCCCCN
outcome [1]: inactive | Potency [2]: inactive | Potency [4]: inactive | outcome [5]: inactive | outcome [10]: inactive | Potency [9]: inactive | Potency [6]: inactive | Potency [7]: inactive

NC(N)=NS(=O)(=O)c1ccc(N)cc1
outcome [1]: inactive | Potency [2]: inactive | Potency [3]: inactive | Potency [4]: inactive | Potency [8]: inactive | outcome [10]: inactive | Potency [9]: inactive | Potency [6]: inactive | Potency [7]: inactive

O=[N+]([O-])c1ccc(Oc2ccc([N+](=O)[O-])cc2)cc1
outcome [1]: inactive | Potency [2]: inactive | Potency [3]: inactive | Potency [4]: inactive | Potency [6]: inactive | Potency [7]: inactive
